Whole data set: some 35,000 sequences, median “fluorescence intensity (a.u.)” near 10,000, cut for the highest 2% near 52,000. What follows is part of a selection rich in the highest values, with near analogues and random picks from the rest.
Each sequence was assayed against T1, OsWOX13 (Oryza sativa, UniProt Q5QMM3 1-267) (assay: protein-binding microarray (RPBM); PBS, 2% BSA, 51.3 ng/ul salmon testes DNA, 50 uM zinc acetate, 200 nM TF, 25 C, 1 h; high values mean tight binding). Details: protein: recombinant; tags: N-terminal polyhistidine and DsRed monomer fusion (pET32a); label: CyDye5-dUTP incorporated in the synthesized complementary strand; 3' TTTTT single-stranded linker to array surface; dsDNA, one strand shown.
T1 sequence: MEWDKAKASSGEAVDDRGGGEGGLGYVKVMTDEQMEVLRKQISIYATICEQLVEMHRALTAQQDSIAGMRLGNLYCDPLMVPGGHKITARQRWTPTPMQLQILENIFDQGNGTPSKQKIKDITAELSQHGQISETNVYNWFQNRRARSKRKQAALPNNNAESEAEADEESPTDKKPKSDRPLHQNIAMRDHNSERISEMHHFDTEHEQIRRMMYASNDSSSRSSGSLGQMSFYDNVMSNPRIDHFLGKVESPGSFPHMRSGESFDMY
Summary of the method: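 Transcription factors, each fused N-terminally to a polyhistidine tag and DsRed, were expressed in E. coli BL21-CodonPlus and purified on Ni–NTA. A custom Agilent array was made double-stranded by primer extension with Cy5-dUTP and blocked with 2% BSA. It was incubated with 200 nM protein in PBS, 2% BSA, salmon testes DNA and 50 µM zinc acetate at 25 °C for 1 h, then washed. The binding signal is per-feature fluorescence intensity (arbitrary units) read on an Axon 4000B scanner.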

Row | Sequence | binding signal
1 | AATATTAGATTGGCTATAGATGAATTGTAGCTAGTAGTTGCGGAGTCACCTAGTGCAG | 54100 fluorescence intensity (a.u.)
2 | TGTTATTTCAATCTCAGGATTGAGTGCAAGCAATCTGTTTCGGAGTCACCTAGTGCAG | 4210 fluorescence intensity (a.u.)
3 | TATAAATTTAGTTAAATATATATAAAGAAGTTTGACTTATCGGAGTCACCTAGTGCAG | 9160 fluorescence intensity (a.u.)
4 | AATTGATTTACAATACTTCCTCCGTTTCACAATATAAGTGCGGAGTCACCTAGTGCAG | 24700 fluorescence intensity (a.u.)
5 | TAAGTAATTAATTAATCAATCAATTAATCAATTATTATCCCGGAGTCACCTAGTGCAG | 52600 fluorescence intensity (a.u.)
6 | TTATCAATCTACATCGTTATAATTTAGTTCCACCGTAATTCGGAGTCACCTAGTGCAG | 19800 fluorescence intensity (a.u.)
7 | TTTTCCATCACATTAACCTGTCATACACACAAAACTTTTCCGGAGTCACCTAGTGCAG | 4820 fluorescence intensity (a.u.)
8 | ATGTGTATGATGTGTTTGTTTATGTGTGGACTTTATAATACGGAGTCACCTAGTGCAG | 3210 fluorescence intensity (a.u.)
9 | GATTGATTTGATTGATTGCTTGATTGGTTAATTGGTTGATCGGAGTCACCTAGTGCAG | 51600 fluorescence intensity (a.u.)
10 | AATTGACAAAGATGAAACACATGTGGACTGGACTACTCGACGGAGTCACCTAGTGCAG | 3660 fluorescence intensity (a.u.)
11 | TCTCGCTTCTGCCACTGCTGGCTGTGCTGCTTCCCTAGCTCGGAGTCACCTAGTGCAG | 65100 fluorescence intensity (a.u.)
12 | TACTACTAATTATTGTCTTCTTAGTAATCACCAAGTGTGCCGGAGTCACCTAGTGCAG | 20700 fluorescence intensity (a.u.)
13 | TTATAATTATTTGTGTTGCAATGTATGTTTTGTTTATATACGGAGTCACCTAGTGCAG | 9980 fluorescence intensity (a.u.)
14 | TACTATCAACTCTGTTAAAATTGAAGAATTTTGACTAAAACGGAGTCACCTAGTGCAG | 3310 fluorescence intensity (a.u.)
15 | CAGGACTAATTGGGGTTGCAAACTGGGACTACAAACTACTCGGAGTCACCTAGTGCAG | 28300 fluorescence intensity (a.u.)
16 | GGTAAATTGCAATACTCCGGATGTTCAGAGACAATAAGAGCGGAGTCACCTAGTGCAG | 13900 fluorescence intensity (a.u.)
17 | TGCTAAAATTTTGACAATATTGTTAACTTGCTCTAGTTTACGGAGTCACCTAGTGCAG | 6920 fluorescence intensity (a.u.)
18 | GTAGATCAATTTCCTTAACCGAATATAGCAAGAATCCGACCGGAGTCACCTAGTGCAG | 3270 fluorescence intensity (a.u.)
19 | AAATCATTAATAGTGCGTGATTAATTGAGTATTAATTATTCGGAGTCACCTAGTGCAG | 8480 fluorescence intensity (a.u.)
20 | TACAAATTGATTGGCTATAGGTCAAATAGTGGATCCTAGACGGAGTCACCTAGTGCAG | 56000 fluorescence intensity (a.u.)
21 | AAATAACAAATTTGACTGTGAATATACGTATACTAGTTAGCGGAGTCACCTAGTGCAG | 19300 fluorescence intensity (a.u.)
22 | CTAAAATTGGAGACGTCACTACAAACGTACGCACTCTTTGCGGAGTCACCTAGTGCAG | 6760 fluorescence intensity (a.u.)
23 | ACAATCAATCAATCTTGCTTTCCATTCAAAGTCTTCATTTCGGAGTCACCTAGTGCAG | 35000 fluorescence intensity (a.u.)

Row | Sequence | binding signal
24 | ATGTGATTGATTCTGCTGGTGGATTCTCTCTTCGGTTTGCCGGAGTCACCTAGTGCAG | 62800 fluorescence intensity (a.u.)
25 | CTAGATTGAGAGCATCTGATTCAATAATTAGACTTTCAATCGGAGTCACCTAGTGCAG | 45100 fluorescence intensity (a.u.)
26 | CATCTAATTTAAATTTAAATGTTTTAAAAGATAGAGACGTCGGAGTCACCTAGTGCAG | 52400 fluorescence intensity (a.u.)
27 | ATGGTTGATTGCTTGATCAAGGCATGCATCACTTGCTATGCGGAGTCACCTAGTGCAG | 55800 fluorescence intensity (a.u.)
28 | AAAATAAATAAATAAATTTGGTAACATTGATTAATTAGGACGGAGTCACCTAGTGCAG | 21200 fluorescence intensity (a.u.)
29 | TCGCTTAATTAATTTGGATTTGGATGCGGATCCCTCGCCTCGGAGTCACCTAGTGCAG | 56000 fluorescence intensity (a.u.)
30 | TTGTAATTAGTAGGGTGATTACTATTTGGTAATCATAAGTCGGAGTCACCTAGTGCAG | 33000 fluorescence intensity (a.u.)
31 | TCACCTTGATTTCAATCATTGGACAAGTGTCCTAGAAAGTCGGAGTCACCTAGTGCAG | 55300 fluorescence intensity (a.u.)
32 | ATTAATTAATTAACCTCTAACATTTAACTAATGCAGGTAACGGAGTCACCTAGTGCAG | 56900 fluorescence intensity (a.u.)
33 | TTGATAGTAAATCAAACATTAATAAAGGCCTGTTCACTTTCGGAGTCACCTAGTGCAG | 8860 fluorescence intensity (a.u.)
34 | AAGGAGAATTTTCTTGATTGAAATTATACATCATATTCATCGGAGTCACCTAGTGCAG | 29500 fluorescence intensity (a.u.)
35 | CGGGTTTGATTTGATTTGATTTTGATTTTGATTTGCTTCTCGGAGTCACCTAGTGCAG | 53400 fluorescence intensity (a.u.)
36 | GAATAATTACCGAAAAGGCAATTAATTAGTGACAGGGAGTCGGAGTCACCTAGTGCAG | 26200 fluorescence intensity (a.u.)
37 | GGAGGGAGTAGAATAATGATTGATTTAAGTTAATACTAGCCGGAGTCACCTAGTGCAG | 23500 fluorescence intensity (a.u.)
38 | TATGATTAAAATTGTTTTGAACCATTGCACGCACCAGCATCGGAGTCACCTAGTGCAG | 18500 fluorescence intensity (a.u.)
39 | GCAAATTAATTAACTAATTAATTAAACACCCAACTAATCTCGGAGTCACCTAGTGCAG | 63700 fluorescence intensity (a.u.)
40 | TGGTTATTATATTGATTATAGATAATTTGAAGTTAGTAGTCGGAGTCACCTAGTGCAG | 31500 fluorescence intensity (a.u.)
41 | ATAATGTCAAATTTCGTTCCATTGTGAAGAAATTTTGCCACGGAGTCACCTAGTGCAG | 3410 fluorescence intensity (a.u.)
42 | ATCACATAAAATTCCAGGGTTAATTGGATCCATGCTACTGCGGAGTCACCTAGTGCAG | 8150 fluorescence intensity (a.u.)
43 | TTTCATGTAAATTAACACGAGCCTGAATCCTCCGTTGAAGCGGAGTCACCTAGTGCAG | 3750 fluorescence intensity (a.u.)
44 | AAATTCCGAATTTGATTCTTAATTAAGGCGAGCTATTCACCGGAGTCACCTAGTGCAG | 3490 fluorescence intensity (a.u.)
45 | ACATAACATATGAGATTGAAATTTCTTGAACCATACATTACGGAGTCACCTAGTGCAG | 9950 fluorescence intensity (a.u.)
46 | GTGATTGATTCGATTGATTGCCGCATCCACAGTTCTTTTCCGGAGTCACCTAGTGCAG | 54700 fluorescence intensity (a.u.)

Source: article PMC7819943, “Rice protein-binding microarrays: a tool to detect cis-acting elements near promoter regions in rice”
